Assay results as given in PubChem BioAssay (NCATS).
Where “and” joins values, the source holds several entries; their conditions need not be identical. Identical values can stand only once. Results filed as inconclusive are left out. Unmarked numbers belong to inactive results. Calls of active or inactive are those of the source. The call rests on the fitted dose curve; in most records, active means well fitted curve in the direction sought with a large enough effect; inconclusive means small, poorly fitted or top-dose-only effect, or another doubt; inactive means no such curve, though single readings can be large; an effect the other way counts as inactive or inconclusive.

System: not listed separately
Test: Drug repurposing screens with cells derived from glioblastoma tumor samples (AID 1345199); further: nearly all actives have a fitted effect of over 40% in size; on activity, negative = cell killing: on the % scale 0 is the no-effect control and ±100 the full control effect
Settings: GBM patient neurospheres viability, ATP luminescence, 48 h; at 46 µM (top of the series); tumour line A
How it was run: (§1)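 Primary testing used CD133+ neurospheres from four GBM patients, seven concentrations, 48 h exposure and ATP-based viability; confirmation added three slower-growing patient lines.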
Potency means the concentration at half of the fitted maximal effect.

Compound	activity, negative = cell killing
CN1Cc2c(N)cccc2C(c2ccccc2)C1 (stereo unspecified)	-25.6%
OC[C@H]1O[C@@H](OCCc2ccc(O)cc2)[C@H](O)[C@@H](O)[C@@H]1O	-5.89%
CCC(=O)NS(=O)(=O)c1ccc(-c2c(-c3ccccc3)noc2C)cc1	-24%
C[C@]12C=CC(=O)C=C1CC[C@@H]1[C@@H]2[C@@H](O)C[C@@]2(C)[C@H]1CC[C@]2(O)C(=O)COC(=O)CCC(=O)O	-20.8%
C[C@@H]1C[C@H]2[C@@H]3CCC4=CC(=O)C=C[C@]4(C)[C@@]3(F)[C@@H](O)C[C@]2(C)[C@@]1(O)C(=O)COP(=O)(O)O	-0.902%
CC(=O)OC(C)OC(=O)C(C)c1ccc(-c2ccccc2)c(F)c1 (stereo unspecified)	-17.1%

Same assay, conditions: GBM patient neurospheres viability, ATP luminescence, 48 h; at 46.1 µM (top of the series); tumour line C

Compound	activity, negative = cell killing
CN1Cc2c(N)cccc2C(c2ccccc2)C1 (stereo unspecified)	-16.4%
OC[C@H]1O[C@@H](OCCc2ccc(O)cc2)[C@H](O)[C@@H](O)[C@@H]1O	4.11%
CCC(=O)NS(=O)(=O)c1ccc(-c2c(-c3ccccc3)noc2C)cc1	-3.29%
CC[C@H]1OC(=O)C[C@@H](O)[C@H](C)[C@@H](O[C@@H]2O[C@H](C)[C@@H](O)[C@H](N(C)C)[C@H]2O)[C@@H](CCN2C[C@H](C)C[C@H](C)C2)C[C@@H](C)C(=O)/C=C/C(C)=C/[C@@H]1CO[C@@H]1O[C@H](C)[C@@H](O)[C@@H](OC)[C@H]1OC	-6.47%
C[C@]12C=CC(=O)C=C1CC[C@@H]1[C@@H]2[C@@H](O)C[C@@]2(C)[C@H]1CC[C@]2(O)C(=O)COC(=O)CCC(=O)O	7.76%
CCC[C@@H]1C[C@@H](C(=O)N[C@@H]([C@H]2O[C@H](SC)[C@H](OP(=O)(O)O)[C@@H](O)[C@H]2O)[C@H](C)Cl)N(C)C1	-6.5% and -2.32%
Nc1c(Br)cc(Br)cc1CNC1CCC(O)CC1 (stereo unspecified)	-10.6%
C[C@@H]1C[C@H]2[C@@H]3CCC4=CC(=O)C=C[C@]4(C)[C@@]3(F)[C@@H](O)C[C@]2(C)[C@@]1(O)C(=O)COP(=O)(O)O	-0.678%
C#C[C@]1(O)CC[C@H]2[C@@H]3CCC4=C/C(=N/O)CC[C@@H]4[C@H]3CC[C@@]21CC	-27.9%
CC(=O)OC(C)OC(=O)C(C)c1ccc(-c2ccccc2)c(F)c1 (stereo unspecified)	1.46% and -25.4%

Same assay, conditions: GBM patient neurospheres viability, ATP luminescence, 48 h; tumour line A

Compound	Potency
CC[C@H]1OC(=O)C[C@@H](O)[C@H](C)[C@@H](O[C@@H]2O[C@H](C)[C@@H](O)[C@H](N(C)C)[C@H]2O)[C@@H](CCN2C[C@H](C)C[C@H](C)C2)C[C@@H](C)C(=O)/C=C/C(C)=C/[C@@H]1CO[C@@H]1O[C@H](C)[C@@H](O)[C@@H](OC)[C@H]1OC	22.4 µM (active)
Nc1c(Br)cc(Br)cc1CNC1CCC(O)CC1 (stereo unspecified)	14.1 µM (active)
C#C[C@]1(O)CC[C@H]2[C@@H]3CCC4=C/C(=N/O)CC[C@@H]4[C@H]3CC[C@@]21CC	12.6 µM (active)

System: astro (control astrocytes)
Test: as above
Settings: viability, ATP luminescence, 48 h; series mostly up to 45.9 µM
How it was run: as §1

Compound	Potency
OC[C@H]1O[C@@H](OCCc2ccc(O)cc2)[C@H](O)[C@@H](O)[C@@H]1O	inactive
CCC(=O)NS(=O)(=O)c1ccc(-c2c(-c3ccccc3)noc2C)cc1	inactive
CCC[C@@H]1C[C@@H](C(=O)N[C@@H]([C@H]2O[C@H](SC)[C@H](OP(=O)(O)O)[C@@H](O)[C@H]2O)[C@H](C)Cl)N(C)C1	inactive
COc1ccc(C[C@H](N)C(=O)N[C@H]2[C@@H](O)[C@H](n3cnc4c(N(C)C)ncnc43)O[C@@H]2CO)cc1	3.16 µM (active)
Nc1c(Br)cc(Br)cc1CNC1CCC(O)CC1 (stereo unspecified)	inactive
CCC(=O)O[C@]1(C(=O)CCl)[C@@H](C)C[C@H]2[C@@H]3C[C@H](F)C4=CC(=O)C=C[C@]4(C)[C@@]3(F)[C@@H](O)C[C@@]21C	inactive
C[C@@H]1C[C@H]2[C@@H]3CCC4=CC(=O)C=C[C@]4(C)[C@@]3(F)[C@@H](O)C[C@]2(C)[C@@]1(O)C(=O)COP(=O)(O)O	inactive
C#C[C@]1(O)CC[C@H]2[C@@H]3CCC4=C/C(=N/O)CC[C@@H]4[C@H]3CC[C@@]21CC	20 µM (active)
CC(=O)OC(C)OC(=O)C(C)c1ccc(-c2ccccc2)c(F)c1 (stereo unspecified)	inactive

System: not listed separately
Test: qHTS assay to identify inhibitors of the type 1 interferon - major histocompatibility complex class I in skeletal muscle: Counter screen cell viability and HiBit confirmation (AID 1347412); further: nearly all actives have a fitted effect of over 60% in size
Settings: iHSKM muscle cells + IFN-b, HiBiT or CellTiter-Glo, 24 h; HiBiT
How it was run: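 CRISPR HLA-B*08:01-HiBit immortalized human myoblasts (C25cl48) stimulated with 4 ng/ml IFN-beta and compounds (12-point 1:3, top 46 uM final) for 24 h at 37 C. Duplicate plates read by HiBit lytic luminescence or CellTiter Glo ATP.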

Compound	Potency
COc1cc2c(Nc3ccc(Cl)c(Cl)c3F)ncnc2cc1OCC1C[C@@H]2CN(C)C[C@@H]2C1 (stereo partly specified)	19.8 µM (active)
CC(=O)c1cnc2ccc(-c3cc(Cl)c(O)c(Cl)c3)nc2c1NC1CCC(CN(C)C)CC1 (stereo unspecified)	0.0991 µM (active)
COc1cc(N2CCC(N(C)C)CC2)ccc1Nc1ncc(Cl)c(Nc2ccccc2P(C)(C)=O)n1	3.13 µM (active)
